Among the data in PubChem BioAssay (NCI) are growth values, retold here.

Where “and” joins values, the source holds several entries; their conditions need not be identical. Equal entries are not always repeated. Compounds without any hit were thinned out: in the full panel of roughly 83,000, 20% have a hit.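 Growth was measured after 48 h exposure to one concentration of compound in 96-well plates. Values under 10 count as active.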 Unmarked numbers belong to inactive results. Calls of active or inactive are those of the source.

The subject of this test is MDA-MB-468 breast. Nature of the test: NCI-60 one-dose screen, 48 h (100 = growth as untreated, 0 = no growth, -100 = all killed). Particulars: 10 µM unless noted.
Regarding `CC1CC2C3CCC4=CC(=O)CCC4(C)C3CCC2(C)C1(O)C(=O)CO` (stereo unspecified), the growth is 115%.

As for `O=C(Nc1ccc(Cl)cc1)C1=NCCCCN1`, the growth is 111%.

In the case of `Cc1ccc(S(=O)(=O)N(c2ccc(Cl)cc2)c2ccc(Br)cc2C(=O)O)cc1`, the growth is 95.9%.

As for `O=C(Nc1ccc(Oc2ccc(F)cc2)c(Cl)c1)c1cccnn1`, the growth is 39.3%.

Consider `CN(C)CCNC(=O)c1ccc(-c2nc3ccc4[nH]ncc4c3c3c2C2CCC3C2)cc1` (stereo unspecified), for which the growth is 16.2%.

Consider `CCNC(=O)Oc1ccc(/C(=C(/C)c2ccc(Cl)cc2)c2ccc(OCCN3CCCC3)cc2)cc1`, for which the growth was 84.1%.

Turning to `O=C(Cc1ccc(Nc2ccnc(C(F)(F)F)c2)cc1)N/N=C/c1ccccc1O`, the growth was 8.1% (active).

For the compound `CCOC(=O)c1sc(NS(=O)(=O)c2ccccc2)nc1C`, the growth was 106%.

Regarding `Cc1c[nH]c(=O)n(Cc2nnc(CCC(=O)c3nc4ccccc4[nH]3)o2)c1=O`, the growth is -1.54% (active).

`Nc1ccc(-c2nc3cc(Oc4ccc(Oc5ccc6[nH]c(-c7ccc(N)cc7)nc6c5)cc4)ccc3[nH]2)cc1`: the growth is 90.3%.

With `CCOC(=O)c1cnc(SCC)nc1SC#N`, the growth is 124%.

For `COc1ccc(C(O)(CCC(C)C)C(CN2CCOCC2)c2ccc(Cl)cc2)cc1` (stereo unspecified), the growth is 80.6%.

As for `CC(C)(C)n1nc(C2CC2)c(Br)c1NC(=O)c1ccccc1F`, the growth is 114%.

For the compound `COc1cc2c(cc1OCCCOC1=C=C=C(c3ccc4c(c3)c3cc(-c5ccc(OCCCOc6cc7c(cc6OC)C(=O)N6CCC[C@H]6C=N7)cc5)ccc3n4S(=O)(=O)c3ccc(C)cc3)C=C1)N=C[C@@H]1CCCN1C2=O`, the growth was -17% (active).

Take `CC(/C=N/NC(N)=S)Cc1ccc(C(C)C)cc1` (stereo unspecified): the growth was 42.1%.

For `COc1cccc2cc(-c3cc4ccccc4[nH]3)/c(=N\NC(=O)c3ccc(Cl)cc3)oc12`, the growth is -2.01% (active).

In the case of `Cc1cc(C)c2c(c1)N(C)c1ncnc(-n3cnc4cc(C)ccc43)c1CC2C` (stereo unspecified), the growth is 6.16% (active).

For the compound `C=CCN1C(=O)/C(=c2\sc3n(c2=O)NC2C(N=3)N(CC)C(=O)N2CC)c2ccccc21` (stereo unspecified), the growth was 44.6%.

For `CC(C)C/C=C/C=C/C(=O)N[C@@H](CC(N)=O)C(=O)N[C@@H]1C(=O)N[C@H](c2ccc(O)cc2)C(=O)N[C@H](CCCN)C(=O)N[C@H]([C@@H](C)O)C(=O)N[C@H](c2ccc(O)cc2)C(=O)N[C@H](c2ccc(O)cc2)C(=O)N[C@H]([C@H](C)O)C(=O)N[C@H](Cc2ccccc2)C(=O)N[C@H](CCCN)C(=O)N[C@H](c2ccc(O[C@H]3O[C@@H](CO)[C@@H](O)[C@@H](O)[C@H]3O[C@@H]3O[C@H](CO)[C@H](O)[C@H](O)[C@@H]3O)cc2)C(=O)N[C@H]([C@H](C)O)C(=O)N[C@H](c2ccc(O)cc2)C(=O)NCC(=O)N[C@H](CC(C)C)C(=O)N[C@H](C)C(=O)N[C@H](c2ccc(O)c(Cl)c2)C(=O)O[C@@H]1C(N)=O`, the growth is 66.7%.

On to `CCOC(=O)c1cnn(-c2ccc(S(N)(=O)=O)cc2)c1N`, for which the growth is 94.7%.

`COc1ccccc1CNc1c2ccccc2nc2ccccc12`: the growth is 28.3%.

As to `CCCCOC1NC(=O)NC(=O)C1(F)C(=O)OCC` (stereo unspecified), the growth is 93.8% and 101%.

Take `CCCN1CCN(c2ccc3nc(-c4ccc5nc(-c6cc(OC)c(OC)c(OC)c6)[nH]c5c4)[nH]c3c2)CC1`: the growth was 47.1%.

In the case of `N=c1c2ccccc2nc2n1CCCCC2`, the growth was 103%.

On to `CC(C)(C)[Si](C)(C)OC1[C@@H](O[Si](C)(C)C(C)(C)C)[C@@H](CNC(=O)NC(=O)NC(=O)CCl)O[C@H]1n1cnc2c(NC(=O)Nc3ccccc3)ncnc21` (stereo partly specified), for which the growth was 106%.

Regarding `CCc1ccccc1-n1[nH]c(C)c(C=N)c1=O`, the growth was 90.3%.
